# Results: the supplement of paper PMC11732987, “Enantioselective OTUD7B fragment discovery through chemoproteomics screening and high-throughput optimisation” (Communications Chemistry, 2025)
# A number with no mark means an inactive call.
# Assays:
# Assay in all cases: log2 ratio of Biotin-Ahx-Ub-VS probe labelling (fragment/DMSO); higher = less target engagement (more negative = stronger competition), active = hit call of the paper (q ≤ 0.05, log2 ratio ≤ -1)
# Conditions in all cases: compound concentration: 200 uM; treatment time: 3 h
# OTUD6B = target: T1, OTUD6B (UniProt Q8N6M0)
# T1 sequence (whole entry): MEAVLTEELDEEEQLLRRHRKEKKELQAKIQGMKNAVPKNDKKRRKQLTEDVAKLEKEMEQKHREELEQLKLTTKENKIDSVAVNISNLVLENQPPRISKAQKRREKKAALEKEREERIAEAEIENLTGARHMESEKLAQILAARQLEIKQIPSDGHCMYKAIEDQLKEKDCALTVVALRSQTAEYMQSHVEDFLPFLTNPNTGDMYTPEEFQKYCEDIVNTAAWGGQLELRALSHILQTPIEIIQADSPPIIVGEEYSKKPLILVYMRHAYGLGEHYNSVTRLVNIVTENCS
# Procedure, shortened: (§1)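 HEK293T lysate, 495 µg per sample in Tris/CHAPS/IGEPAL buffer with protease inhibitors, was treated in triplicate with fragment at 200 µM or vehicle for 3 h and then with Biotin-Ahx-Ub-VS at 0.5 µM final for 1 h. Labelled DUBs were NeutrAvidin-enriched, digested with LysC and trypsin, and run by diaPASEF LC-MS/MS. Spectronaut label-free quantities were global-median-normalised, and values are average log2 fragment/vehicle ratios by unpaired t-test on proteins with ≥2 unique peptides.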
# OTUD7B = target: T2, OTUD7B (UniProt Q6GQQ9)
# T2 sequence (whole entry): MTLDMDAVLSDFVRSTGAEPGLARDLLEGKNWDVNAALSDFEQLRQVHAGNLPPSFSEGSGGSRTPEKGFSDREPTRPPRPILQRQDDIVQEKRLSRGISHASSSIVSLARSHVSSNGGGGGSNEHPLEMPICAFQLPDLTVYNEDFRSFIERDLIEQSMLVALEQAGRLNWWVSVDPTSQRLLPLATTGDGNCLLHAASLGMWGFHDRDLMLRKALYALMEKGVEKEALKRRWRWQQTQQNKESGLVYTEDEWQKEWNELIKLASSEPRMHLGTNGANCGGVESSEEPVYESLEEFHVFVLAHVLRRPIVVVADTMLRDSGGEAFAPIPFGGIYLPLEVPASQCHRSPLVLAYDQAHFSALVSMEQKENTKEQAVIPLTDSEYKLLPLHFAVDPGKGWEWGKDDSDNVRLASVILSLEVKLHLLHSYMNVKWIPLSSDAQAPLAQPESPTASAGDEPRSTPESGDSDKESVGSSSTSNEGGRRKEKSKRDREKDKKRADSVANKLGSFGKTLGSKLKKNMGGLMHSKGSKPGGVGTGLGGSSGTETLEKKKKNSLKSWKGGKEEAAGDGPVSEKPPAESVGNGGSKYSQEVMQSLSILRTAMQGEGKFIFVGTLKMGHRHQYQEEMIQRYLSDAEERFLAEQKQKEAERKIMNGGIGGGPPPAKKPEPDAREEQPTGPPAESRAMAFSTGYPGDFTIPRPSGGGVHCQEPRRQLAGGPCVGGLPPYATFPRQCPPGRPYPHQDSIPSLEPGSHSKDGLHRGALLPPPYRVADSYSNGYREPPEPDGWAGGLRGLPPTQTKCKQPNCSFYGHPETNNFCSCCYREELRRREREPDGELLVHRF
# Procedure, shortened: as §1
# PRPF8 = PRPF8 (UniProt Q6P2Q9)
# Procedure, shortened: as §1
# PSMD7 = target: T3, PSMD7 (UniProt P51665)
# T3 sequence (whole entry): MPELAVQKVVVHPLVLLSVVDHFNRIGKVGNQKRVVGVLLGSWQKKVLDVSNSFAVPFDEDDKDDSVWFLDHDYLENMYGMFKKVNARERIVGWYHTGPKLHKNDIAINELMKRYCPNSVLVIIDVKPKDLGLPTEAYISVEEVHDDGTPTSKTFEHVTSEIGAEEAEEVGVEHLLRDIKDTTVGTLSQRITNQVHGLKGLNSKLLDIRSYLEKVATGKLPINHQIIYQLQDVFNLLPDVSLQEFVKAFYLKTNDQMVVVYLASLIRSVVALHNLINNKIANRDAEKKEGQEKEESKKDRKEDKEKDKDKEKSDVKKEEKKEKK
# Procedure, shortened: as §1
# UCHL1 = UCHL1 (UniProt P09936)
# Chain of UCHL1 (P09936 whole entry, looked up): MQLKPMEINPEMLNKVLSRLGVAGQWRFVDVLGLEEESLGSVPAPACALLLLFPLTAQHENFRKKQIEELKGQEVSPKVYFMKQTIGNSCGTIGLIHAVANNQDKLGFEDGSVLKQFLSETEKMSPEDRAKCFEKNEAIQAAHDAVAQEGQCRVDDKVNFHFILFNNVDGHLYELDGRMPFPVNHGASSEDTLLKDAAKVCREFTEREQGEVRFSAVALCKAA
# Procedure, shortened: as §1
# UCHL3 = target: T4, UCHL3 (UniProt P15374)
# T4 sequence (whole entry): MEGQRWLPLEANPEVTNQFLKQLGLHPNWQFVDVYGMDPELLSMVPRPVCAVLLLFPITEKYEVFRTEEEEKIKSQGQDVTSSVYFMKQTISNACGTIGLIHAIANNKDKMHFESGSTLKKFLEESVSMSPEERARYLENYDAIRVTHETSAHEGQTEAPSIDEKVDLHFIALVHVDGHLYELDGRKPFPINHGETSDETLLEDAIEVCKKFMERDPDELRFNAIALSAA
# Procedure, shortened: as §1
# UCHL5 = target: T5, UCHL5 (UniProt Q9Y5K5)
# T5 sequence (whole entry): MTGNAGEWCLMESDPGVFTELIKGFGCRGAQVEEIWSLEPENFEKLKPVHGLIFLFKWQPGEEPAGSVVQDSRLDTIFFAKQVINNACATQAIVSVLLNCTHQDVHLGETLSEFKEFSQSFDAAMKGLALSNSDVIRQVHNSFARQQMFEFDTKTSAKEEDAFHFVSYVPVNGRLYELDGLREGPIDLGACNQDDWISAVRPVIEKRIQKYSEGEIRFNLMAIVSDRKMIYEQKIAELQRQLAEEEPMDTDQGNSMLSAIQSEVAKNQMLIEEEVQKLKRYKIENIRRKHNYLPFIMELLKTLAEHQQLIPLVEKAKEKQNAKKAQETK
# Procedure, shortened: as §1
# USP10 = USP10 (UniProt Q14694)
# Chain of USP10 (Q14694 whole entry): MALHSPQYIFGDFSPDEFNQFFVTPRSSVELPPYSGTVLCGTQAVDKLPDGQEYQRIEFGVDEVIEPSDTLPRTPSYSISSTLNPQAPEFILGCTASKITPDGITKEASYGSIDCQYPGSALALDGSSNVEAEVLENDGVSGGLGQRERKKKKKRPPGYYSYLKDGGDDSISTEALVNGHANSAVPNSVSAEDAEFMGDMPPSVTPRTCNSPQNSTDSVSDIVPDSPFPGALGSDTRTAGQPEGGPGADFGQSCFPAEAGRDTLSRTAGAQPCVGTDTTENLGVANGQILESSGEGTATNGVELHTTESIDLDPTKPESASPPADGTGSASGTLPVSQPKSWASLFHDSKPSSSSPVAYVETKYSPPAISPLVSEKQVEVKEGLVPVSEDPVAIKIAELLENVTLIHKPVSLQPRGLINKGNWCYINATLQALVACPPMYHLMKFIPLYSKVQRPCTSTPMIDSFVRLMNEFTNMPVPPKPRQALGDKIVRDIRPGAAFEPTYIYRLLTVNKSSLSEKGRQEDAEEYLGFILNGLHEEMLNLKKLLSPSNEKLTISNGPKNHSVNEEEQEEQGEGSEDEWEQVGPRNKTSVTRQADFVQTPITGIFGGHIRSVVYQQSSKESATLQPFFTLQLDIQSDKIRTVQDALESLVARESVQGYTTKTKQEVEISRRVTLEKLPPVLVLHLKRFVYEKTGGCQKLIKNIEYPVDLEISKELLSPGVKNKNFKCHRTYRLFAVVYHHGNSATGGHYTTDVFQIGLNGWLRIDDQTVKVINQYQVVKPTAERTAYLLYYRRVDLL
# Procedure, shortened: as §1
# USP15 = target: T6, USP15 (UniProt Q9Y4E8)
# T6 sequence (whole entry): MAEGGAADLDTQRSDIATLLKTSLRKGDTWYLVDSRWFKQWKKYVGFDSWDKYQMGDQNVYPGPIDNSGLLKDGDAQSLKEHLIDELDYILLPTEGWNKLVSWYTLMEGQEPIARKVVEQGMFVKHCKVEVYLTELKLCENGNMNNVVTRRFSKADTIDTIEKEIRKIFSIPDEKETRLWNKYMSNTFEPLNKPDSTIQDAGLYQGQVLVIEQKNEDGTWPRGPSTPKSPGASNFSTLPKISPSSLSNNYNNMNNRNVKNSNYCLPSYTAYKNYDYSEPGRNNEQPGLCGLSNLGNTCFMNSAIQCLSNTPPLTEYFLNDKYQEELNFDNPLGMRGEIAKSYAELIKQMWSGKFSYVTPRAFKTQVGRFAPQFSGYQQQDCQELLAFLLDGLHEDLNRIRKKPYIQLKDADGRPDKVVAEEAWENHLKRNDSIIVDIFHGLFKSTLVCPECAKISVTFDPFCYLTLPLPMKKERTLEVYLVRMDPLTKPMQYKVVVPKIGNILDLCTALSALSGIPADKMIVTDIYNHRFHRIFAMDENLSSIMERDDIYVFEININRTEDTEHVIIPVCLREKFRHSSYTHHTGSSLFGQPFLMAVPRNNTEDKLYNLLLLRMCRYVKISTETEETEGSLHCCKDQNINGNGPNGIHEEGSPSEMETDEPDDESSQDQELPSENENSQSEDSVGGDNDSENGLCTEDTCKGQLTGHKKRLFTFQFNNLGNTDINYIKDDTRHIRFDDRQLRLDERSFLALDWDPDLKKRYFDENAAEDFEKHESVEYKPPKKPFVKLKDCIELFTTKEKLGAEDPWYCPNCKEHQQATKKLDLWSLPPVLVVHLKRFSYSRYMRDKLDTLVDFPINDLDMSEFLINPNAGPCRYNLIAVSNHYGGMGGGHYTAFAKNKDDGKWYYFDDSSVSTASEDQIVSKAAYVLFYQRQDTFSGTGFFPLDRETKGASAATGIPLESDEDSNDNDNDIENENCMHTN
# Procedure, shortened: as §1
# USP16 = USP16 (UniProt Q9Y5T5)
# Chain of USP16 (Q9Y5T5 whole entry, looked up): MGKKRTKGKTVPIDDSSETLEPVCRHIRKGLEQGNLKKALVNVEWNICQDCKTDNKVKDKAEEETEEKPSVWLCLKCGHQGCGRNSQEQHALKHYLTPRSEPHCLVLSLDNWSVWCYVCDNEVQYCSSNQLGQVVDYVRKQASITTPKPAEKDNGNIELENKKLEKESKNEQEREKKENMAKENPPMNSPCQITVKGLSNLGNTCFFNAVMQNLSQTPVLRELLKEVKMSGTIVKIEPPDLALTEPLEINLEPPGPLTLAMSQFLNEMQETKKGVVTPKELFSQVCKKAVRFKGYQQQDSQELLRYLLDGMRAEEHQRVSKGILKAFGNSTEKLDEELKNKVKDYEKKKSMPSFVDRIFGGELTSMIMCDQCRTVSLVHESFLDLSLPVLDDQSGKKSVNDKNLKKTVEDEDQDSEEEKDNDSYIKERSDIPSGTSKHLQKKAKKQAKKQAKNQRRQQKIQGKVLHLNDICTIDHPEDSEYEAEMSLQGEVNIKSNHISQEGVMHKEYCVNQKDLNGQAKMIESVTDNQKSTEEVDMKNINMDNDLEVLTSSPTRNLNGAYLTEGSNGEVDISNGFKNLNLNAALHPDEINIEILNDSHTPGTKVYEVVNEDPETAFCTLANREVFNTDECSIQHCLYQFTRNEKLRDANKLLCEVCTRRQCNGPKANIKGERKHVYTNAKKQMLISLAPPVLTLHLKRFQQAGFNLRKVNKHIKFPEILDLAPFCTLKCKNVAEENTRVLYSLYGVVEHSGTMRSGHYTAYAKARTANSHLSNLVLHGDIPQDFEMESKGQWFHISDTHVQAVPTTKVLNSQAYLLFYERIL
# Procedure, shortened: as §1
smiles,measurement,setting,value
Cl.Cn1c(CNC(=O)CCl)nc2cccnc21,log2 ratio of Biotin-Ahx-Ub-VS probe labelling,OTUD6B,-0.213
same,log2 ratio of Biotin-Ahx-Ub-VS probe labelling,OTUD7B,-0.356
same,log2 ratio of Biotin-Ahx-Ub-VS probe labelling,PRPF8,-0.144
same,log2 ratio of Biotin-Ahx-Ub-VS probe labelling,PSMD7,-0.0899
same,log2 ratio of Biotin-Ahx-Ub-VS probe labelling,UCHL1,-1.17 (active)
same,log2 ratio of Biotin-Ahx-Ub-VS probe labelling,UCHL3,0.177
same,log2 ratio of Biotin-Ahx-Ub-VS probe labelling,UCHL5,-0.302
same,log2 ratio of Biotin-Ahx-Ub-VS probe labelling,USP10,-0.0558
same,log2 ratio of Biotin-Ahx-Ub-VS probe labelling,USP15,-0.177
same,log2 ratio of Biotin-Ahx-Ub-VS probe labelling,USP16,-0.246
